TWEAK Fn14 block = inhibitors of TWEAK-Fn14 signaling, primary screen, luciferase reporter cells, uHTS. TWEAK-stimulated Fn14 reporter cells, luciferase luminescence, 8 h. inhibition, % at 10 µM. actives 2% (n = 360,000). AID 1159606, 2016; in the data active means inhibition above about 50%
CF NFkB inh = inhibitors of PAF-induced NF-kB signaling, primary screen, cell-based, GFP fluorescence, uHTS. KKLEB NF-kB-GFP reporter, GFP fluorescence overnight. inhibition, % at 5 µM. actives 0.86% (n = 360,000);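 active means at least 50% inhibition at 5 µM, scaled per plate between neutral and stimulator controls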;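 further: PAF is a Pseudomonas aeruginosa culture filtrate used as stimulus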
KKLEB tox = cytotoxicity in KKLEB CF airway cells, primary screen, cytotoxicity control for CF NF-kB inhibitor project, cell-based, uHTS, fluorescence assay plates; KKLEB CF airway cells viability, ATPlite luminescence, overnight; hits give low values; cells stimulated with P. aeruginosa culture filtrate; activity change (cytotoxicity), % at 5 µM; actives 0.36% (n = 360,000);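 active means corrected activity change at or below -50% at 5 µM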
HIF-2a block = HIF-2a reporter inhibitors, primary screen, luminescence, 786-0 RCC cells | actives 0.72% (n = 360,000) | 786-0 RCC cells HIF-2a reporter, luciferase luminescence, overnight | inhibition, % at 18.8 µM;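 active means inhibition of the luminescence signal of 40% or more relative to plate controls, in a single-dose primary screen at 18.75 µM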
Peg3 promoter = Peg3 promoter-driven luciferase inhibitors, primary screen, cell-based, HeLa, luciferase luminescence | HeLa PEG-Prom luciferase reporter, overnight | actives 1.7% (n = 360,000) | inhibition, % at 20 µM;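 active means inhibition of at least 50% at 20 µM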
TROY NFkB inh = inhibitors of TROY-driven NF-kB signaling, primary screen, Q293 LMP1-TROYcd cells, NF-kB luciferase, uHTS; AID 1347056, 2019; Q293 LMP1-TROYcd NF-kB luciferase reporter, 4 h; actives 0.98% (n = 360,000); inhibition, % at 10 µM;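 active means compounds whose plate-normalised and pattern-corrected inhibition of the luciferase reporter signal at the single screening dose is 50% or more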
Mdm2-MdmX confirm = retested Mdm2-MdmX interaction blockers, confirmation, cell-based, luminescence, single concentration, set 2; shares compounds with HIF-2a block; SaOS-2 split-luciferase Mdm2/MdmX complementation; inhibition, % at 8 µM; actives 99% (n = 740);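 active means mean inhibition of the luminescence signal across two replicates at or above 26 percent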
Target sequence (O15151 whole entry, looked up): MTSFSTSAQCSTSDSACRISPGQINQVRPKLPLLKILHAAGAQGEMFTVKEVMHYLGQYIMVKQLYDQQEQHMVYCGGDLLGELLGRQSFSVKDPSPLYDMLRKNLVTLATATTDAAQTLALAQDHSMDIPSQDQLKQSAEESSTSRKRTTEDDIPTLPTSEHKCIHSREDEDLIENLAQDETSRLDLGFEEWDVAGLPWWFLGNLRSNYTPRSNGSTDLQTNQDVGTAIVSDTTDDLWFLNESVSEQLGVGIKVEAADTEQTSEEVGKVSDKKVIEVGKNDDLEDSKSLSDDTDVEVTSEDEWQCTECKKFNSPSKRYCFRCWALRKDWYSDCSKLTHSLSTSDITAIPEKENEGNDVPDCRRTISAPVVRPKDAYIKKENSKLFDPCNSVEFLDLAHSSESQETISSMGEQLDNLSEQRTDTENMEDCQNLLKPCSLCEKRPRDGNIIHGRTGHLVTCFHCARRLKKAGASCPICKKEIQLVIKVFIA
Target sequence (Q00987 whole entry, looked up): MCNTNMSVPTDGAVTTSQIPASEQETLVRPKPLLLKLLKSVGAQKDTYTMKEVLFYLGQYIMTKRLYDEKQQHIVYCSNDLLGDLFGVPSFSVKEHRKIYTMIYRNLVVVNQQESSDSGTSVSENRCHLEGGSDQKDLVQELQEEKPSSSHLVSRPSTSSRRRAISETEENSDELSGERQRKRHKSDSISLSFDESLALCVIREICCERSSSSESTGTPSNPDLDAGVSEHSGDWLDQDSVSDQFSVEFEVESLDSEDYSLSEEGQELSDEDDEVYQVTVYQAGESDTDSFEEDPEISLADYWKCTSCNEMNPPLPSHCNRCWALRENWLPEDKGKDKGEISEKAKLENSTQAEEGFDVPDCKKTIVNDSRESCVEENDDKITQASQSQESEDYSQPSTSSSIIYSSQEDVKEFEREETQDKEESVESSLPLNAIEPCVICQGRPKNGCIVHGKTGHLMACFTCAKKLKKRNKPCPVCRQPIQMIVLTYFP
HIF-2a inh conf = HIF-2a reporter inhibitor retest, confirmation, luminescence, 786-0 RCC cells; inhibition, % at 18.8 µM; HIF-2a luciferase reporter luminescence, overnight; actives 56% (n = 1,800); shares compounds with HIF-2a block;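 active means mean inhibition across four replicates of at least 40 percent at the single tested concentration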
HIF-1a cs = HIF-1a luciferase reporter signal reduction – MiaPaCa-2 cells, single concentration, counter-screen for HIF-2a inhibitor project, confirmation | shares compounds with HIF-2a block | MiaPaCa-2 HIF-1a luciferase reporter, desferoxamine, overnight | inhibition, % at 18.8 µM | actives 72% (n = 1,800);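 active means mean inhibition of the reporter signal across four replicates at the single tested dose of 50% or more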
A number is an active result; 0 = inactive; - = not tested or not shown. Shown are actives, neighbours in structure and some others; about 3.9% of the full set was active somewhere.

SMILES	TWEAK Fn14 block	CF NFkB inh	KKLEB tox	HIF-2a block	Peg3 promoter	TROY NFkB inh	HIF-2a inh conf	HIF-1a cs	others
CCOC(=O)C(C)(C)N(Cc1cccc(C)c1)S(=O)(=O)c1ccc(Cl)c([N+](=O)[O-])c1	0	0	0	64	88	0	0	100
O=C(Nc1ccc(OCc2ccccc2Cl)cc1)c1cccnc1	0	0	0	47.6	0	0	83.1	88.9
CN(C)S(=O)(=O)c1ccc(N2CCCC2)c(C(=O)Nc2nc(-c3ccc(F)cc3)cs2)c1	0	0	0	0	0	0	-	-
Cc1cc2nccc(-c3ccncc3)n2n1	0	0	0	0	0	0	-	-
CNC(=O)c1cc(Oc2ccc(NC(=O)Nc3ccc(Cl)c(C(F)(F)F)c3)cc2)ccn1	84	75	0	0	0	62	-	-	Mdm2-MdmX confirm=99
Oc1ccc(-c2csc(-c3cccnc3)n2)cc1O	0	0	0	0	0	0	-	-
Cc1ccc(C)c(S(=O)(=O)N2CCC(c3nc4c(nnn4Cc4ccc(F)cc4)c(=O)[nH]3)CC2)c1	0	0	0	0	0	-	-	-
CSc1ncc(Cl)c(C(=O)Nc2ccc(S(=O)(=O)Nc3nccc(C)n3)cc2)n1	0	0	0	0	0	0	-	-
CCCNC(=O)c1nnsc1S(=O)(=O)c1ccc(Cl)cc1	70	89	0	79	101	73	69	57	Mdm2-MdmX confirm=103
CC(C)N(c1ccccc1)c1ccc(NC(=O)CCl)cc1	62	82	-86	82	91	0	62	100	Mdm2-MdmX confirm=102
OC(c1ccccc1)(c1ccccc1)c1nccc2ccccc12	0	0	0	0	0	0	-	-
COc1ccc(C(=O)O/N=C(\N)Cc2ccc(Cl)c(Cl)c2)cc1OC	92	0	0	88	104	0	0	0
Cc1c(C(=O)N2CCOCC2)[nH]c2c1C(=O)CC(c1ccccc1Cl)C2 (stereo unspecified)	0	0	0	0	0	0	-	-
COc1cc(OC)cc(C(=O)O/N=C(\N)c2ccccn2)c1	0	0	0	0	0	0	-	-
O=S(=O)(c1ccc(F)cc1)c1snnc1-c1ccccc1	63.5	0	0	40.5	74.8	0	0	0
COC(=O)c1ccc(COc2cccc3c2CCN(Cc2ccccc2)C3=O)o1	0	0	0	0	0	0	-	-
Cc1ccccc1S(=O)(=O)N1C[C@H]2CON(C)[C@H]2C[C@H]1c1cccc(-c2ccccc2)c1	0	0	0	0	0	0	-	-
O=C(O)Cc1ccc(C(=O)c2ccccc2)s1	0	0	0	0	0	0	-	-
O=C1Nc2ccccc2N=C(c2ccccc2)C1N(Cc1ccc(F)cc1)C(=O)c1cccnc1 (stereo unspecified)	0	0	0	0	0	0	-	-
Cc1cccc(CNc2ncnc3[nH]ncc23)c1	0	0	0	0	0	0	-	-
Cc1c(CCC(=O)O)c(=O)oc2cc(OCc3ccccc3Br)ccc12	0	0	0	78	0	0	92	52
CCOc1ccccc1NC(=O)c1cc(=O)c2ccccc2o1	0	0	0	0	0	0	-	-
O=C(N/N=C\c1c(O)ccc2ccccc12)c1ccc(S(=O)(=O)N2CCCCC2)cc1	0	0	0	0	64	0	-	-	Mdm2-MdmX confirm=87
CCOC(=O)c1ccc(NC(=O)Cn2ncc(Cl)c(Cl)c2=O)cc1	99	89	-95	89	104	75	98	105	Mdm2-MdmX confirm=103
CCc1ccc(-c2cn3nc(C)c(C)nc3n2)cc1	60	0	0	66	71	0	91	84
SMILES	TWEAK Fn14 block	CF NFkB inh	KKLEB tox	HIF-2a block	Peg3 promoter	TROY NFkB inh	HIF-2a inh conf	HIF-1a cs	others
O=C(O)c1cccc(NC(=S)NC(=O)c2ccc3ccccc3c2)c1	0	0	0	73.9	0	0	75.6	0
CCOc1ccc(N(CC(=O)NCc2ccccc2Cl)S(=O)(=O)c2c(C)[nH]c(=O)[nH]c2=O)cc1	0	0	0	0	0	0	-	-
COc1cccc(CNC(=O)COC(=O)c2nc(Cl)c(Cl)c(Cl)c2Cl)c1	94	0	0	58	90	0	0	0
COc1cc(N2C(=O)C=CC2=O)c(OC)cc1Cl	0	0	0	41	106	0	80	0
COc1ccc(C(C(=O)NC2CCCCC2)N(C(=O)CCl)c2ccc(C)cc2)cc1 (stereo unspecified)	57	91	-93	0	69	0	-	-	Mdm2-MdmX confirm=102
FC(F)(F)c1ccccc1Cc1c(-c2ccco2)nc2ccc(Cl)cn12	0	0	0	37.3	0	0	0	64.3
COC(=O)CSc1nnc(-c2sc3ccccc3c2Cl)o1	63.6	0	0	90.5	0	0	95.2	69.0
CCN(CC(=O)Nc1cccc(Br)c1)Cc1nc2ccccc2c(=O)[nH]1	0	0	0	41.6	0	0	0	0
CC(C)Cn1cnc2c(c(-c3ccccc3)c(-c3ccccc3)n2Cc2ccco2)c1=N	0	0	0	58	104	0	0	102
CC(C)(C)C(=O)NC(=S)NNC(=O)c1sc2ccccc2c1Cl	100	71	-66	78	78	86	0	100
COCCNC(=O)Cn1nc(C(F)(F)F)cc1C	0	0	0	0	0	0	-	-
COC(=O)C(=Cc1ccc(OCc2ccc([N+](=O)[O-])cc2)c(OC)c1)C(=O)OC	90.8	0	0	81.5	0	57.4	82.5	101.1
CCCCn1c(=O)[nH]c(=O)c2c1nc(CN1C(=O)c3ccccc3S1(=O)=O)n2CCC	0	0	0	0	0	0	-	-
CSc1ncccc1C(=O)OC(C)C(=O)Nc1cccc(S(=O)(=O)N2CCOCC2)c1 (stereo unspecified)	0	0	0	0	0	0	-	-
COc1ccc(Br)cc1C(C[N+](=O)[O-])c1c(N)n(C)c(=O)n(C)c1=O (stereo unspecified)	0	0	0	58	68	0	0	86
CCCN(Cc1cc2cc(C)ccc2[nH]c1=O)C(=O)c1ccccn1	0	0	0	0	0	0	-	-

Screening results from PubChem BioAssay.
